Results taken from PubChem BioAssay AID493056 (National Center for Advancing Translational Sciences (NCATS), 2011).
“And” between values parts separate entries of the source, which are not always exact repeats. Identical values can stand only once. Screen size: about 360,000 compounds; about 2,400 (0.67%) were called active. Rule as the data show it: active = enhancement above about 30%; inactive = the rest. The full list was thinned out, with actives kept by preference. The source holds several records for some structures; these can differ, active in one and inactive in another.
Also: 0% is about no effect.

Each compound was assayed against Thyrotropin-releasing hormone receptor (Homo sapiens) (UniProt P34981) (assay: qHTS for Small Molecule Agonists and Allosteric Enhancers of Human TRH Receptor: Primary Screen for Enhancers). Conditions: TRHR cells, fluo-8 calcium fluorescence, EC20 TRH enhancement; at 2 µM; stronger effect = higher value.
Sequence of Thyrotropin-releasing hormone receptor (Homo sapiens) (P34981 whole entry, looked up): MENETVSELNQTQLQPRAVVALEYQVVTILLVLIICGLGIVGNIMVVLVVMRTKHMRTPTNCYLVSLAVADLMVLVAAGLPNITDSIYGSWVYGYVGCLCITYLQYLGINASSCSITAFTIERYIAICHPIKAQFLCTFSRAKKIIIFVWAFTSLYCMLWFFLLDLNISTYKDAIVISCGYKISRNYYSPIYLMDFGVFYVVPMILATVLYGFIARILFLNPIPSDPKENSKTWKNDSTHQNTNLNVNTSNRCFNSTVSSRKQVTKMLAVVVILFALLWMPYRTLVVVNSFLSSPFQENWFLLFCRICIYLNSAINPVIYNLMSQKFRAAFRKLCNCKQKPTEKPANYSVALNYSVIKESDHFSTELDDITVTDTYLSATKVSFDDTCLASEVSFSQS
In short: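 TRHR-expressing cells loaded with fluo-8 calcium dye were read kinetically (ex 480/em 530) during compound addition, then stimulated with an EC20 of TRH (10 nM final). Enhancement of the Gq-mediated intracellular calcium response was scored.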
With `COc1cccc(-n2ccn(CC(=O)NCc3ccc(C)cc3)c(=O)c2=O)c1` the enhancement was 6.62% (inactive).
`CC(NC(=O)COc1ccccc1)C(=O)NC1=NCCS1` (stereo unspecified) was tested, and the enhancement was 1.42% (inactive).
In the case of `O=C(NCc1ccccc1)C1CCCN(S(=O)(=O)c2cccs2)C1` (stereo unspecified), the enhancement is reported as 4.34% (inactive).
For `CCn1c2ccccc2c2nnc(SCC(=O)O)nc21`, the enhancement was -1.5% (inactive).
`O=C(/C=C/c1ccc(Cl)c([N+](=O)[O-])c1)c1cccnc1` was tested, and the enhancement was 36.2% (active).
In the case of `CCOc1cc(-c2nnc(SCC(=O)NC3CCCCC3)nc2-c2ccc(OC)c(OCC)c2)ccc1OC`, the enhancement is reported as -3.44% (inactive).
In the case of `Cc1ccc(NC2=C(c3ccc(C(F)(F)F)cc3)C(=O)c3ccccc32)cc1F`, the enhancement is reported as -15.7% (inactive).
`CCC(CC)c1nnc(NC(=O)c2nn(C)c(=O)c3ccccc23)s1` was tested, and the enhancement was 6.49% (inactive).
For `COc1ccc(CCNC(=O)CCc2ccccc2O)cc1OC`, the enhancement was -5.5% (inactive).
In the case of `Cc1cccc(OCC(=O)N(Cc2ccc(C(C)C)cc2)Cc2ccco2)c1C`, the enhancement is reported as 3.9% (inactive).
In the case of `O=C(NCCc1csc(-c2ccc(C(F)(F)F)cc2)n1)C(=O)Nc1ccc(F)c(Cl)c1`, the enhancement is reported as 0.606% (inactive).
With `COc1ccc(Cc2nc3ccc(C(=O)NCc4ccccc4Cl)cc3o2)cc1` the enhancement was 3.9% (inactive).
In the case of `COc1ccc(Cn2c(C(=O)O)c(CNCc3cccc(OC)c3)c3ccc(C)cc32)cc1`, the enhancement is reported as 4.01% (inactive).
For `CN(C)c1ccc(NC(=O)CSc2nc(-c3ccco3)cc(C(F)(F)F)n2)cc1`, the enhancement was 10.8% (inactive).
In the case of `COc1ccc(-n2cnnc2SCC(=O)Nc2cccc(S(N)(=O)=O)c2)cc1`, the enhancement is reported as 17.5% (inactive).
For `CN1C(=O)c2cccc3c(N)ccc(c23)C1=O`, the enhancement was 50.3% (active).
With `COC1=C/C(=C/c2c(N)n3nc(CC(=O)N4CCOCC4)sc3nc2=O)C=CC1=O` the enhancement was 2.92% (inactive).
For `CCCOc1ccc(Cc2c(O)nc(SC)[nH]c2=O)cc1C`, the enhancement was 40.1% (active).
With `O=C(Nc1ncccn1)c1cccs1` the enhancement was 35.8% (active).
In the case of `N/C(=N\OC(=O)c1ccc2c(c1)OCO2)c1ccc(Br)cc1`, the enhancement is reported as -2.97% (inactive).
With `COC(=O)c1cc(NC(=O)CN2CCN(C(C)=O)CC2)cc(C(=O)OC)c1` the enhancement was 6.58% (inactive).
`Clc1ccc(COn2c(-c3ccc(Cl)cc3Cl)nc3ncccc32)cc1` was tested, and the enhancement was -14.4% (inactive).
In the case of `Cc1ccc(Cn2c(CCCNC(=O)C3CCCCC3)nc3ccccc32)cc1`, the enhancement is reported as -17% (inactive).
`COc1ccc(N2CCN(C(=O)C3CCCN(C(=O)c4cc5sccc5n4C)C3)CC2)cc1` (stereo unspecified) was tested, and the enhancement was 32.5% (active).
With `COc1ccc(Cl)cc1NC(=O)C(C)Sc1nc2c(c(=O)[nH]1)CCCC2` (stereo unspecified) the enhancement was 0.18% (inactive).
For `Cc1ccc(C)c(N2CCN(S(=O)(=O)c3ccc4c(c3)C(C(C)C)C(=O)N4)CC2)c1` (stereo unspecified), the enhancement was -4.92% (inactive).
In the case of `CCOCCCNC(=O)c1c(NC(=O)Cc2coc3ccc(C)cc23)sc2c1CCC2`, the enhancement is reported as -1.11% (inactive).
`CC1CCN(C(=O)COC(=O)c2cc(=O)[nH]c3ccccc23)CC1` was tested, and the enhancement was -7.78% (inactive).
In the case of `Cc1cc(-c2ccc(C)c(S(=O)(=O)N3c4ccccc4CC3C)c2)on1` (stereo unspecified), the enhancement is reported as 0.217% (inactive).
For `CCc1ccc(NC(=O)N2CCN(C(=O)c3nsc4ccccc34)CC2)cc1`, the enhancement was -4.71% (inactive).
`Cc1nc2nc(SCC(=O)NC3CCC(C)CC3)nn2c(C)c1Cc1ccccc1Cl` (stereo unspecified) was tested, and the enhancement was 3.16% (inactive).
For `Cc1oc2ccc(O)c(CN3CCOCC3)c2c1C(=O)Nc1cccc(Cl)c1C`, the enhancement was -0.894% (inactive).
For `Cc1ccc(NC(=O)CSc2nc3c([nH]c4ccccc43)c(=O)n2-c2ccccc2)cc1Cl`, the enhancement was -2.92% (inactive).
For `CCC(=O)Nc1c(C(=O)N2CCN(c3ccc(F)cc3)CC2)oc2ccccc12`, the enhancement was -8.72% (inactive).
For `CCc1ccc(NC(=O)c2cc3c(=O)n(Cc4cccnc4)ccc3nc2C)cc1`, the enhancement was 3.22% (inactive).
`CCOC(=O)CNC(=O)c1cc2c(=O)n3cccc(C)c3nc2s1` was tested, and the enhancement was -2% (inactive).
In the case of `Cc1cccn2c(=O)c3cc(C(=O)NC4CCCCC4)sc3nc12`, the enhancement is reported as 44.3% (active).
For `Cc1ccc(-n2nc(CO)c(C(=O)NCCc3ccccc3)n2)cc1`, the enhancement was -1.1% (inactive).
For `Cc1ccc(C(=O)NC2CCN(C#N)CC2)cc1`, the enhancement was -0.515% (inactive).
In the case of `Cc1cccc(-n2c(=O)c3c(c4cc(C)ccc4n3C)n(CC(=O)Nc3ccccc3Cl)c2=O)c1`, the enhancement is reported as -2.31% (inactive).
For `CCOC(OCC)c1ccc(/C=C\c2nccc(N)n2)cc1`, the enhancement was 30% (active).
In the case of `Cc1ccc(Nc2c(-c3ccc(N(C)C)cc3)nc3nc[nH]n23)cc1`, the enhancement is reported as 1.88% (inactive).
For `COc1ccccc1-c1nnc(SCC(N)=O)o1`, the enhancement was 0.976% (inactive).
In the case of `CCOc1cc(/C=C2\SC(N3CCCC(C)C3)=NC2=O)ccc1O` (stereo unspecified), the enhancement is reported as -4.09% (inactive).
`CCN1CCN(C(=O)C2(NC(=O)Nc3cccc(F)c3)CCCCC2)CC1` was tested, and the enhancement was 1.28% (inactive).
With `CCCN(CCC)CCCNC(=O)Cn1ncc2c3ccccc3n(Cc3ccccc3)c2c1=O` the enhancement was 3.33% (inactive).
In the case of `Cc1c(/C=N\NC(=O)c2cc3ccccc3o2)c2ccccc2n1C`, the enhancement is reported as 44.3% (active).
In the case of `CCOc1ccc(C(NC(=O)c2cc(OC)c(OC)c(OC)c2)c2cc(Cl)c3cccnc3c2O)cc1` (stereo unspecified), the enhancement is reported as 8.01% (inactive).
For `CCc1ccc(N2C(=O)CN(S(=O)(=O)CC)CC2(C)C(=O)NC2CCCCC2)cc1` (stereo unspecified), the enhancement was -0.256% (inactive).
With `Cc1ccccc1OCc1ccc(-c2nc(C#N)c(N3CCCCC3)o2)o1` the enhancement was 0.624% (inactive).
With `CCOc1ccc(NC(=O)COc2ccc(C(=O)NC3CCCc4ccccc43)cc2OC)cc1` (stereo unspecified) the enhancement was 3.25% (inactive).
With `COc1cccc(CN(C)CC(=O)Nc2sc3c(c2C#N)CCC3)c1` the enhancement was 40.2% (active).
For `COc1ccc(NC(=O)C2CCCN(S(=O)(=O)c3cccc4nonc34)C2)cc1Cl` (stereo unspecified), the enhancement was -6.01% (inactive).
With `Cc1ccc2oc(C(=O)Nc3ccc(S(=O)(=O)N4CCCCCC4)cc3)cc(=O)c2c1` the enhancement was 0.734% (inactive).
For `CCOC(=O)c1[nH]c(C)c(C(=O)OCC(=O)N2c3ccccc3CC2C)c1C` (stereo unspecified), the enhancement was -0.269% (inactive).
For `CN(C)S(=O)(=O)c1cccc(NC(=S)NCc2ccc3c(c2)OCO3)c1`, the enhancement was 34% (active).
In the case of `CCCNC(=O)c1ccc(N2CCC3(CC2)CC(c2ccc(Cl)cc2)=NO3)c([N+](=O)[O-])c1`, the enhancement is reported as 0.894% (inactive).
In the case of `O=C(CNC(=O)c1ccccc1)OC(C(=O)Nc1cc([N+](=O)[O-])ccc1F)c1ccccc1` (stereo unspecified), the enhancement is reported as -0.946% (inactive).
In the case of `COc1ccc(-c2cc(-c3ccccc3)nc3c2COc2ccc(Cl)cc2-3)cc1`, the enhancement is reported as 2.02% (inactive).
With `O=C1C(F)N([S+](=O)([O-])c2ccc3c(c2)OCCO3)CCN1[S+](=O)([O-])c1c(F)cccc1F` (stereo unspecified) the enhancement was 3.19% (inactive).
With `O=C(COC(=O)CCCSc1nc2ccccc2[nH]1)Nc1ccc(Oc2ccccc2)cc1` the enhancement was 1.7% (inactive).
In the case of `Cc1ccc(NC(=O)COC(=O)CNC(=O)c2ccc(Cl)cc2Cl)cc1S(=O)(=O)N1CCOCC1`, the enhancement is reported as 1.95% (inactive).
In the case of `COc1ccc(C2CC(=O)Nc3sc(=N)c4c(N)c(C#N)c(N)nc4c32)cc1OC` (stereo unspecified), the enhancement is reported as 33.8% (active).
`COc1cc2nc(NCC(C)c3ccccc3)n3nc(-c4ccccc4)nc3c2cc1OC` (stereo unspecified) was tested, and the enhancement was 15.5% (inactive).
In the case of `COc1ccc(CCNC(=O)c2cn(C)c3ccc(S(=O)(=O)N(C)C4CCCCC4)cc3c2=O)cc1OC`, the enhancement is reported as -14.3% (inactive).
For `CCOc1ccc(CNC(=O)c2cc(-c3ccc(Cl)s3)nc3ccccc23)cc1`, the enhancement was 9.74% (inactive).
In the case of `COc1cccc(CN(C)CC(=O)Nc2ccccc2C(=O)Nc2ccccc2)c1`, the enhancement is reported as 2% (inactive).
For `COc1ccc(Cl)cc1-n1c(CCC(=O)O)ccc1-c1ccc(C)cc1`, the enhancement was 7.8% (inactive).
`Cc1ccc2oc3c(c(=O)c2c1)C(c1ccc([N+](=O)[O-])cc1)N(CCCN1CCOCC1)C3=O` (stereo unspecified) was tested, and the enhancement was -0.734% (inactive).
In the case of `Cc1ccccc1CC1(CO)CCCN(Cc2ccc3c(c2)OCCO3)C1` (stereo unspecified), the enhancement is reported as 2.06% (inactive).
With `CC(=O)c1ccc(N2CCN(c3nc4c(S(=O)(=O)c5ccccc5)nnn4c4ccc(Cl)cc34)CC2)cc1` the enhancement was 1.21% (inactive).
In the case of `O=C(NCc1ccc2c(c1)OCO2)C12CC3CC(CC(C3)C1)C2`, the enhancement is reported as -3.78% (inactive).
For `COc1ccccc1N1CCN(C(=O)C2Cc3ccccc3CN2C(=O)c2ccco2)CC1` (stereo unspecified), the enhancement was 6.6% (inactive).
For `CCOC(=O)C1CCN(c2csc3ccc(C)cc3c2=O)CC1`, the enhancement was -6.67% (inactive).
With `O=C(NCc1cccs1)c1cc(-c2ccccn2)nc2ccc(Br)cc12` the enhancement was 30.5% (active).
With `O=S(=O)(c1ccc(Br)cc1)c1nc(-c2ccccc2)oc1NCc1cccnc1` the enhancement was 31.2% (active).
`Cc1[nH]c2ccccc2c1C(=O)CN1CCCC(C)C1` (stereo unspecified) was tested, and the enhancement was -2.86% (inactive).
`CCS(=O)(=O)c1nc(S(=O)(=O)c2ccc(C)cc2)c(NCc2ccc(Cl)cc2)s1` was tested, and the enhancement was 0.719% (inactive).
With `O=C(COC(=O)C12CC3CC(CC(C3)C1)C2)NCc1ccco1` the enhancement was -2.58% (inactive) and 33.9% (active).
In the case of `COc1cc(OC)cc(C(=O)NCCc2csc3nc(-c4ccccc4F)nn23)c1`, the enhancement is reported as -2.81% (inactive).
With `CCCN(CCC)CCNC(=O)c1ccc2c(c1)NC(=O)C(CS(=O)(=O)Cc1cccc(Br)c1)N2` (stereo unspecified) the enhancement was 5.05% (inactive).
`COc1ccc(-c2csc(Nc3ccccn3)n2)cc1` was tested, and the enhancement was 34.5% (active).
With `O=C(COC(=O)c1ccccc1Br)Nc1nnc(-c2ccccc2)o1` the enhancement was 32.2% (active).
With `COc1ccccc1Nc1nc(N)nc(N)c1S(=O)(=O)c1ccccc1` the enhancement was 2.56% (inactive).
For `O=C(O)c1ccc(Nc2nc(-c3ccccc3)c3cc(Br)ccc3n2)cc1`, the enhancement was 7.15% (inactive).
`Cc1cccc(-c2nc(SCc3ccc(Br)cc3)n3[nH]c(=O)cc3n2)c1` was tested, and the enhancement was 4.69% (inactive).
`CCC[C@@H]1C[C@@]1(CCC)[C@@H](NC(=O)c1ccccc1)c1ccc(C(=O)OC)cc1` was tested, and the enhancement was -1.9% (inactive).
In the case of `N#CN1CCC(NC(=O)c2ccc(F)cc2)CC1`, the enhancement is reported as 1.17% (inactive).
`CCOC(=O)c1ccc(COC(=O)CCc2nc(-c3ccccc3)c(-c3ccccc3)o2)cc1` was tested, and the enhancement was 31.7% (active).
For `Cc1nn(Cc2ccccc2)c(C)c1C(=O)NCCCN1CCCC1=O`, the enhancement was 8.55% (inactive).
For `O=S(=O)(c1ccccc1)c1nc(-c2ccc(Cl)cc2Cl)oc1N1CCCCC1`, the enhancement was 2.85% (inactive).
